Reference: PubChem BioAssay (NCI)
This is part of a sample that, as a whole, favours compounds with a hit. Of some 83,000 tested, about 20% had one in any assay.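 A percent growth of 40 corresponds to 60% growth inhibition; 0 means no net growth; -100 means all cells died. Active threshold: below 10.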 A number with no mark means an inactive call. Activity calls are given as the source filed them.

Assays:
Assay in all cases: NCI-60 one-dose screen, 48 h (100 = growth as untreated, 0 = no growth, -100 = all killed)
Settings in all cases: 10 µM unless noted
[1] = test system: NCI-H23 lung
[2] = test system: NCI-H226 lung
[3] = test system: NCI-H322M lung
[4] = test system: HOP-62 NSCLC
[5] = test system: NCI-H460 lung
[6] = test system: HOP-92 NSCLC
[7] = test system: NCI-H522 lung
[8] = test system: A549/ATCC NSCLC
[9] = test system: 786-0 renal
[10] = test system: COLO 205 colon
[11] = test system: DU-145 prostate
[12] = test system: K-562 leukemia
[13] = test system: MALME-3M melanoma
[14] = test system: MDA-MB-231 breast
[15] = test system: RXF 393 renal
[16] = test system: SF-268 CNS
[17] = test system: SF-295 CNS
[18] = test system: SF-539 CNS
[19] = test system: UACC-257 melanoma
[20] = test system: M14 melanoma

Compound	growth [1]	growth [2]	growth [3]	growth [4]	growth [5]	growth [6]	growth [7]	growth [8]	growth [9]	growth [10]	growth [11]	growth [12]	growth [13]	growth [14]	growth [15]	growth [16]	growth [17]	growth [18]	growth [19]	growth [20]
Nc1n[nH]c2cc(F)c([C@@H]3Nc4ccc5[nH]ncc5c4[C@H]4C5CCC(C5)[C@@H]34)cc12 (stereo not given in full)	26.4%	15%	54.7%	26.1%	-11.2% (active)	45.7%	-19% (active)	8.81% (active)	25.4%	-26.9% (active)	-7.54% (active)	11.5%	73%	35.8%	54.2%	9.83% (active)	6.25% (active)	-31% (active)	53.1%	-1.74% (active)
COc1ccc(S(=O)(=O)N2CCCCCC2)cc1NC(=O)c1[nH]c(C)c2c1CCCCC2=O	30.4%	45.5%	35.8%	26.8%	42.2%	31.5%	27.3%	29.6%	34.9%	26.8%	58%	21.4%	55.6%	36.3%	34.7%	52.8%	25.5%	29.9%	34.5%	42.8%
O=C(N/N=C/c1c[nH]c2ccccc12)c1cc(-c2ccccc2)on1	93.6%	87.6%	82.9%	98.8%	98.1%	92.1%	75%	96.7%	97.9%	113%	100%	55.4%	94.8%	89.4%	97.8%	85.9%	98.2%	84.6%	102%	88.6%
C=CC(COC(c1ccccc1)(c1ccccc1)c1ccccc1)N(CC)CC (stereo not given)	65.2%	56.2%	87%	61.8%	58.1%	75.7%	54.9%	63.1%	77.6%	0.413% (active)	69.9%	14.4%	61.9%	37%	-5.47% (active)	81.9%	64.1%	62.6%	6.09% (active)	9.54% (active)
C=C1c2nc3ccccc3n2C=C(c2ccc(OC)cc2)N1Cc1ccccc1	81.3%	102%	102%	136%	90.8%	95.9%	64.5%	96%	83.6%	92.8%	103%	73.5%	109%	100%	101%	89.2%	103%	115%	97.1%	98.1%
Cc1ccc(NC(=O)/C=C/c2ccccc2)c(C(N)=O)c1	58.6%	68.2%	63.1%	88.2%	10.5%	62.9%	-8.74% (active)	25.7%	60.7%	-21.2% (active)	-8.15% (active)	13.1%	96.6%	52.5%	-9.67% (active)	43.3%	15.2%	0.356% (active)	63.2%	27%
O=C1CC(=NCC(=O)n2c(-c3ccccc3)nc3ccccc32)NN1	91.8%	90.2%	103%	89%	100%	99.5%	84.5%	114%	107%	111%	115%	111%	111%	90.1%	110%	102%	101%	99.4%	120%	104%
O=C(NCCN1CCOCC1)Nc1ccc(-c2cc3c(Nc4ccc(Oc5cccc(C(F)(F)F)c5)c(Cl)c4)ncnc3s2)cc1	27.4%	26.3%	18.7%	-26% (active)	-39.8% (active)	16.4%	27.3%	4.01% (active)	-43% (active)	-56.7% (active)	44.7%	-29.5% (active)	-57.5% (active)	12%	-19.5% (active)	29.3%	-58.5% (active)	-13.5% (active)	26.4%	-50.5% (active)
NS(=O)(=O)c1ccc(CN=C2NC(=O)S/C2=C\c2ccc(Br)cc2)cc1	97.6%	96.9%	91%	103%	101%	90.5%	90.8%	98.3%	94.1%	106%	111%	102%	93.8%	101%	105%	92.3%	102%	92.3%	102%	102%
Cc1ccc2oc(=O)cc(C3c4ccc([nH]4)C(c4cc(=O)oc5ccc(C)cc45)c4ccc([nH]4)C(c4cc(=O)oc5ccc(C)cc45)c4ccc([nH]4)C(c4cc(=O)oc5ccc(C)cc45)c4ccc3[nH]4)c2c1 (stereo not given)	-53.2% (active)	-39.2% (active)	-10.2% (active)	-68.2% (active)	-66.4% (active)	-24.1% (active)	-63.5% (active)	-24.6% (active)	-58.9% (active)	-80.6% (active)	-46.3% (active)	-26% (active)	-35.1% (active)	-53.8% (active)	-87.3% (active)	-39.5% (active)	-78.2% (active)	-75.1% (active)	-67.7% (active)	-71.9% (active)
N#CCCN=Nc1c(O)[nH]c2ccc(F)cc12	96.3%	96.1%	103%	98.6%	101%	101%	85%	111%	94.1%	118%	106%	119%	99.2%	102%	103%	96.5%	101%	105%	118%	98%
O=c1cc(CSc2nnc(SCc3cc(=O)oc4c3ccc3ccccc34)o2)c2ccc3ccccc3c2o1	89.9%	83.6%	93.3%	99.2%	104%	97.6%	70.1%	89.3%	109%	106%	109%	97.7%	102%	95.8%	119%	96.7%	96.1%	101%	93.6%	103%
O=C(COc1ccc(-c2nc3cc(Cl)c(Cl)cc3[nH]2)cc1)N=Nc1c(O)[nH]c2ccccc12	31.8%	-30.2% (active)	4.51% (active)	50.1%	-69.6% (active)	-33.3% (active)	13.6%	29%	-44.8% (active)	12.6%	-20.7% (active)	10.8%	-68.9% (active)	-50.2% (active)	-5.96% (active)	-64.5% (active)	5.99% (active)	41.4%	54.4%	-22.1% (active)
COc1ccc(C(=O)c2sc3nc(C)cc(C)c3c2N)cc1OC	74.3%	89.8%	87.9%	53.4%	67.6%	89.7%	-13.1% (active)	60%	99.5%	102%	90.7%	92.6%	83.3%	56.3%	93.9%	60.1%	89.8%	92.2%	95.1%	105%
Cc1ccc2c(c1)C(=O)/C(=C/c1cccc(OCC(=O)c3ccc(Cl)cc3)c1)CS2	79%	91.6%	72.9%	105%	98.8%	61.5%	46.8%	103%	103%	111%	108%	29.2%	95.9%	61.9%	4.49% (active)	108%	125%	112%	120%	107%
